# Shown are actives, neighbours in structure and some others; about 4.5% of the full set was active somewhere.
# Gli-Sufu block – blocks Gli-Sufu signaling in a luciferase reporter. Sufu-KO-LIGHT fibroblasts, Gli luciferase reporter luminescence. inhibition, % at 5 µM. 340,000 tested, 0.74% active. AID 588413;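 active means inhibition above about 55%, limit read from the data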;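 further: 0% = DMSO-treated cells and 100% = wells with medium but no cells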
# CSC inhib – cancer stem cell inhibition | cancer stem cell-like cells viability, luminescence | inhibition, % at 7.5 µM | 300,000 tested, 1.1% active | AID 2717; in the data active means inhibition above about 75%; tested in HMLE shEcad cells
# 697 NFkB inh – lowers PMA/ionomycin-induced NF-kB signal in 697 B cells; AID 435022; inhibition, % at 4 µM; 330,000 tested, 0.33% active; 697 B-cell NF-kB luciferase reporter, 16 h; in the data active means inhibition above about 35%
# aSyn 5UTR inh – 5' untranslated region of α-synuclein, MLPCN primary screen; inhibition, % (tested at 7.5 µM); alpha-synuclein 5'UTR reporter, inhibitor activity; 300,000 tested, 0.82% active; in the data active means inhibition above about 60%;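 further: H4 neuroglioblastoma cells stably carrying SNCA 5'UTR luciferase fusion; 0% = DMSO wells and 100% = positive control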
# Mdm2-MdmX inh – human Mdm2/MdmX binding inhibition; inhibition, % at 8 µM; O15151+Q00987; SaOS-2 split-luciferase Mdm2/MdmX complementation, luminescence; 330,000 tested, 3% active;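 active means inhibition of at least 50% at 8 µM in the primary screen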
# Target sequence (O15151 whole entry, looked up): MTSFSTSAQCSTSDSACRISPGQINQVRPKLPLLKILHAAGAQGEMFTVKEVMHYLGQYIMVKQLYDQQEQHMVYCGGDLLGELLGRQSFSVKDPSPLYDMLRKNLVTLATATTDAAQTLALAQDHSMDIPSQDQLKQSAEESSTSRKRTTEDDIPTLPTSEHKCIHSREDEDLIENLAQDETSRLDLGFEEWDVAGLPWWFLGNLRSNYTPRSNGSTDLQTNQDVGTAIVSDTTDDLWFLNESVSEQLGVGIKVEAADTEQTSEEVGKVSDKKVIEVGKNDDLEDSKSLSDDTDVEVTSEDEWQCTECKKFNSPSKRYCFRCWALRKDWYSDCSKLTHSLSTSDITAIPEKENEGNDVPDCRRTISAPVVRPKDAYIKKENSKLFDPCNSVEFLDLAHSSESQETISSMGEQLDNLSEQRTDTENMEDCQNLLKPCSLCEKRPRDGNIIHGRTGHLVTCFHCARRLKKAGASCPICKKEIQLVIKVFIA
# Target sequence (Q00987 whole entry, looked up): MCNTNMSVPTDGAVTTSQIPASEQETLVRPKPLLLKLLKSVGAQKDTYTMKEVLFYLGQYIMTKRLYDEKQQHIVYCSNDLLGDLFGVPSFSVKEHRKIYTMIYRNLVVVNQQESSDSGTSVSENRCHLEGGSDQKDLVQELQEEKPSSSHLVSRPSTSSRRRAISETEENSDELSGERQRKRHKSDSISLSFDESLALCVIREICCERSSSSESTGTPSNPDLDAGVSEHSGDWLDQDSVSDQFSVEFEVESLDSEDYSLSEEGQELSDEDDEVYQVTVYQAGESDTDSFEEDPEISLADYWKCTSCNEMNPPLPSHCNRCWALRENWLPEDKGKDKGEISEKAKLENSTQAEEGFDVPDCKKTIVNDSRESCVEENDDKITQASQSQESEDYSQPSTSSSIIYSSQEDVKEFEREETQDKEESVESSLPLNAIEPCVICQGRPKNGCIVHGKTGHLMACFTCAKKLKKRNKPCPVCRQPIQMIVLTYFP
# Jurkat NFkB inh – inhibitors of the PMA/ionomycin-induced NF-kB reporter in Jurkat cells; PMA/ionomycin-induced NF-kB luciferase reporter, luminescence; inhibition, % at 4 µM; 330,000 tested, 0.53% active; AID 435003; in the data active means inhibition above about 50%
# Mdm2 MdmX conf – confirmation of human Mdm2/MdmX interaction inhibitors; shares compounds with Mdm2-MdmX inh; Mdm2-MdmX binding, luminescent assay; inhibition, % at 8 µM; 10,000 tested, 55% active; AID 489028; in the data active means inhibition above about 40%
# Full FLuc ctr – full-length luciferase inhibition in Mdm2/MdmX counter-screen. shares compounds with Mdm2-MdmX inh. inhibition, % at 8 µM. AID 504607. SaOS-2 full-length luciferase counterscreen, luminescence. 6,200 tested, 77% active;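 active means mean inhibition at 8 µM reaching about 37%, which flags the compound as non-specific, limit read from the data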;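 further: p53-null SaOS-2 cells with luciferase driven by a doxycycline-inducible promoter; compound on cells about two nights before reading with doxycycline added after day one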
# Numbers without * were called inactive; . = no result shown.
SMILES,Gli-Sufu block,CSC inhib,697 NFkB inh,aSyn 5UTR inh,Mdm2-MdmX inh,Jurkat NFkB inh,Mdm2 MdmX conf,others
Cc1cccc(C(=O)OC2CCN(C)CC2)c1,6,47,-28,0,22,-25,.,
O=C(Nc1ccc(Oc2ccc(Cl)cc2)c(Cl)c1)c1cc(I)cc(I)c1O,-32,100*,-6,-17,100*,-2,74*,Full FLuc ctr=56*
Cn1c(/C=N/NC(=O)c2ccccc2Br)nc2ccccc21,15,0,16,-18,16,5,.,
CCOc1ccc(NC(=S)Nc2ccc(F)cc2)cc1,5,-10,-1,-10,10,-4,.,
CCCCn1c(=N)n(CCOc2ccc(C)cc2)c2ccccc21,-5,12,-28,4,63*,-4,38,Full FLuc ctr=63*
Cc1nn(C)cc1C(=O)Nc1cc(Oc2ccc(Cl)cc2)cc([N+](=O)[O-])c1,7,-1,-2,2,21,1,.,
O=C1CC(c2ccccc2F)c2cc3c(cc2N1)CCC3 (centres undefined),9,.,-25,65*,58*,42,58*,Full FLuc ctr=57*
O=C(NN=Cc1c(F)c(F)c(F)c(F)c1F)c1ccc(NS(=O)(=O)c2cccs2)cc1,-5,15,8,.,53*,-5,-16,
CCC(Oc1ccc(C)cc1)C(=O)Nc1ccc2c(c1)n(C)c(=O)n2C (centres undefined),23,-17,3,17,4,11,.,
O=C(Nc1ccccc1C(=O)NC(Cc1ccccc1)C(=O)NC1CCCCCC1)c1ccccc1 (centres undefined),1,-5,7,8,62*,-6,-1,
O=C(CSc1nnnn1-c1cccnc1)Nc1cccc(Cl)c1,-28,4,19,3,24,5,.,
CC1C/C(=C/c2ccco2)C(=O)/C(=C/c2ccco2)C1 (centres undefined),.,.,-15,-31,-1,10,.,
Cc1cc(C)cc(Cn2ncc(Cl)c(Cl)c2=O)c1,5,11,.,35,.,.,.,
COc1ccc(OCC(=O)NCCCN2CCOCC2)cc1,6,6,-27,5,6,1,.,
CCc1ccc(NC2=CC(=O)C(=O)c3ccccc32)cc1,-2,.,-62,.,70*,-11,65*,Full FLuc ctr=85*
O=C(N/N=C/c1ccc([N+](=O)[O-])o1)c1cc(-c2cccc(Br)c2)nc2ccccc12,9,5,4,-83,50*,1,36,
Cc1cccc(OCC(=O)Nc2ccc(N3CCN(S(C)(=O)=O)CC3)cc2)c1C,5,.,-17,4,96*,15,25,
CCC1CCCCN1C(=O)c1ccc2c(c1)C(=O)N(c1ccc(C)cc1)C2=O (centres undefined),1,.,4,-9,24,12,.,
COc1cccc(N2CCN(C(=O)C3CCN(S(=O)(=O)c4cccs4)CC3)CC2)c1,5,-9,21,28,16,12,.,
CC1CCCN(C(=O)COC(=O)c2cccc(NS(=O)(=O)c3ccccc3)c2)C1 (centres undefined),-7,2,-3,-13,20,6,.,
O=C(Cc1csc(Nc2nc(=S)[nH]c3ccccc23)n1)N1CCN(c2cccc(C(F)(F)F)c2)CC1,32,70,-3,27,69*,4,15,
c1ccc2sc(N3CCCN(Cc4nc(-c5cnccn5)no4)CC3)nc2c1,-11,1,-6,-4,32,9,.,
COc1cc([N+](=O)[O-])cc(/C=N/NC(=O)C(O)(c2ccccc2)c2ccccc2)c1O,-1,13,-6,17,27,10,.,
Cc1cc(Oc2nc3c(C)cccn3c(=O)c2/C=C(\C#N)S(=O)(=O)c2ccc(Cl)cc2)ccc1Cl,-3,47,9,-2,57*,-6,-1,
Clc1ccc(Cn2ncc3c(NCc4ccco4)ncnc32)c(Cl)c1,4,60,-58,29,74*,43,66*,Full FLuc ctr=31
O=C(CNC(=O)c1ccccc1Br)N/N=C/c1ccccc1O,0,.,9,4,14,17,.,
